# About 890 (0.31%) of roughly 290,000 compounds were called active. Rule as the data show it: active = inhibition mostly above about 52% (no sharp cut-off); inactive = mostly below about 76%. This excerpt belongs to a sample that is enriched for actives.
# Assay: inhibitors of HIV fusion peptide binding, primary screen, biochemical, uHTS, fluorescence dequenching (AID 1986)
# Settings: cell-free peptide binding, 30 min, stronger effect = higher value
# [1] = measured here: repeat confirmation average inhibition, at 18.6 µM
SMILES,inhibition (at 20 µM),inhibition [1] [%]
CCNc1nc(NC(C)C)nc(SCCOC(=O)c2ccccc2)n1,2.3% (inactive),
CCOc1cc(/C=C2/C(=N)N3C(=NC2=O)SN=C3S(C)(=O)=O)ccc1OC(=O)c1ccco1,44.6% (inactive),
CCN(CC)c1ccc(/C=C/c2cc(-c3ccccc3)c3ccccc3n2)cc1,96.8% (active),
CCn1c(SCC(=O)NC(C)C)nnc1-c1cccs1,-1.3% (inactive),
Cc1ccc(-c2cc3c(n2-c2ccc(C(=O)O)cc2)CCCC3=O)cc1,9.8% (inactive),
Cc1ccc(C(=O)O)cc1-c1ccc(/C=C2\SC(=O)N(CC(=O)Nc3ccc4c(c3)OCO4)C2=O)o1,69.1% (inactive),25.2
CCOC(=O)/C(C#N)=C/c1ccc(N2CCN(C)CC2)cc1,7.2% (inactive),
Cc1ccccc1-n1ncc2c1CC(C)(C)CC2NC(=O)CCCN1CCCC1=O (stereo not given),0.2% (inactive),
COc1cccc(/C=N/NC(=O)c2oc3nc(-c4ccccc4)cc(-c4ccco4)c3c2N)c1,54.2% (active),55.5
COc1ccc2nc(N/C(N)=N/C(=S)Nc3cccc(C)c3)nc(C)c2c1,1.7% (inactive),
Cc1ccc(NC(=O)CN2C(=O)S/C(=C\c3ccc(-c4cccc(C(=O)O)c4C)o3)C2=O)cc1C,68.7% (inactive),6.8
CCN(CC)c1ccc(/C=C(\C#N)c2ccccn2)cc1,19.5% (inactive),
COc1cc2ccccc2nn1,-0.9% (inactive),
COc1ccc(Cl)cc1N=Cc1c(O)c2ccccc2oc1=O,0.2% (inactive),
CN(C)c1ncnc(N(C)C)c1[N+](=O)[O-],-2.4% (inactive),
CC[n+]1c(/C=C/c2c[nH]c3ccccc23)ccc2cc(C)ccc21,142% (inactive),
NC(=O)[C@@H]1CC2(CC(c3cccc(NC(=O)[C@@H]4CCC(=O)N4)c3)=NO2)CN1C(=O)Cc1ccc([N+](=O)[O-])cc1 (stereo not given in full),-1.2% (inactive),
N#Cc1c(NC(=O)CSc2nc(N)cc(=O)[nH]2)sc2c1CCCC2,0.4% (inactive),
CC(C)N1C(=O)S/C(=C\c2ccc(-c3ccc(Cl)c(C(=O)O)c3)o2)C1=O,24.7% (inactive),
COc1cc(N2CCCC2)c(OC)cc1/C=C(/C#N)c1cccc(F)c1,57.2% (active),
Cc1cccc(NC(=O)CN2C(=O)N/C(=C\c3ccc(-c4cccc(C(=O)O)c4)o3)C2=O)c1,40.3% (inactive),
O=C(/C=C/c1ccco1)Nc1ccccn1,33.3% (inactive),
CCCN1C=CC(=C/C=C(\C#N)C(=O)OCC)C=C1,0.7% (inactive),
O=S(=O)(O)c1cccc(N=Nc2c(O)ccc3ccccc23)c1,10.9% (inactive),
COc1cc(/C=C2\C(=O)ON=C2c2ccccc2)cc(OC)c1OC,1.4% (inactive),

SMILES,inhibition (at 20 µM),inhibition [1] [%]
Cn1nc(C(F)(F)F)cc1-c1ccc(/C=C(\C#N)C(=O)c2ccccc2)s1,92% (active),179
O=C(O)CCN1C(=O)/C(=C/c2ccc(-c3nc4ccccc4s3)o2)SC1=S,24.8% (inactive),
CCOC(=O)/C(C#N)=C\C=C1C=CN(C)C=C1,98.3% (active),52.3
COc1cc(/C=C2\SC(=Nc3ccc(N4CCOCC4)cc3)N(C)C2=O)ccc1OC(C)C(=O)O (stereo not given),0.3% (inactive),
Cc1ccc(Cn2c(/C=C/c3ccco3)nc3ccccc32)cc1,28.5% (inactive),
COc1cccc(OC)c1C(=O)Oc1ccc2c(c1)O/C(=C\c1ccncc1)C2=O,3.9% (inactive),
C/C=C(\C)CN1CCN(c2ccccc2F)CC1,-0.4% (inactive),
Cc1ccccc1C(=O)Nc1ccc(S(=O)(=O)Nc2onc(C)c2C)cc1,0.8% (inactive),
NC(=O)c1c(NC(=O)c2ccccc2F)sc2c1CCCC2,-0.3% (inactive),
O=C(CCl)Nc1nc(-c2ccco2)c(-c2ccco2)s1,64.5% (active),
O=C(Nc1ccccc1C(=O)O)c1cccc(N2C(=O)c3ccccc3C2=O)c1,2.5% (inactive),
CC(=O)Nc1sc(/C(C#N)=C\c2cccc(Cl)c2)nc1-c1ccc(C)cc1,61.1% (active),75.8
COc1ccc(OC)c(CN2CCN(S(=O)(=O)c3ccc(NC(C)=O)cc3)CC2)c1,-1.6% (inactive),
CCOC(=O)C1=C(C)C2C3C(=O)N(c4cc(C)ccc4C)C(=O)C3C1(C)C1C(=O)N(c3cc(C)ccc3C)C(=O)C21 (stereo not given),-0.1% (inactive),
O=[N+]([O-])c1ccc(/C=C/C2=NN(c3ccccc3)C(c3ccco3)C2)o1 (stereo not given),18.7% (inactive),
CCOC(=O)C1=C(C)N(CC)C(=S)NC1c1ccccc1OC(F)F (stereo not given),-2% (inactive),
CCOc1cc(/C=C2\SC(=Nc3ccccc3)N(c3ccccc3)C2=O)ccc1OCC(=O)O,58.9% (active),
O=C(c1cscn1)N1CCCC(N2CCN(c3ccc(F)cc3)CC2)C1 (stereo not given),-1.2% (inactive),
COc1ccc(CN2CSC(=S)N(Cc3ccc(OC)cc3)C2)cc1,-1.4% (inactive),
CNc1ccc(Br)cc(C(=O)/C=C/c2cccc(Cl)c2Cl)c1=O,61.9% (inactive),4.3
CCOc1cc(/C=C2\C(=O)ON=C2c2ccccc2)cc(Br)c1O,69.6% (active),108
COc1cccc(NC(=O)N2CCC(NC(=O)C(Cc3ccccc3F)NC(C)=O)CC2)c1 (stereo not given),-0.5% (inactive),
NC(=O)c1nsc(C(=O)N(c2cccc(F)c2)C(C(=O)NC2CCCC2)c2ccc(O)cc2)c1N (stereo not given),-1.3% (inactive),
CCn1cc(/C=C/c2cc[n+](C)cc2)c2ccccc21,182% (inactive),
COc1ccccc1-c1ccc(/C=C2/C=C(CC(C)C)OC2=O)o1,40.1% (inactive),

SMILES,inhibition (at 20 µM),inhibition [1] [%]
Cc1ccc2nc(N/C(=N/S(=O)(=O)c3cccs3)c3ccccc3Cl)sc2c1,69.2% (active),
CCNc1cc(=O)n(C)c(=O)n1C,0.1% (inactive),
Cc1ccc(-c2ccc(/C=N\NC(=O)c3cc4c(ccc5ccccc54)o3)o2)cc1[N+](=O)[O-],-1.4% (inactive),
O=C1NC(=Nc2ccccc2Cl)S/C1=C\c1ccc(C(=O)O)cc1,26.9% (inactive),
CN(C)CCCN1C(=O)C2CCc3[nH]c4ccccc4c3C2C1=O (stereo not given),-1% (inactive),
CC(C)N1CC=C2C(C#N)=C(N)C(C#N)(C#N)[C@H](c3ccoc3)[C@H]2C1,123% (active),
CC(NCCc1ccc(S(N)(=O)=O)cc1)C(=O)NCCc1ccc(F)cc1 (stereo not given),0.6% (inactive),
COc1ccccc1NC(=O)CSc1nnc(Cn2c(=O)sc3ccccc32)n1C,0.2% (inactive),
CCCN(C(=O)COc1ccc(Cl)cc1Cl)c1c(N)n(Cc2ccccc2)c(=O)[nH]c1=O,5.9% (inactive),
N#CC1=C(N)C(C#N)(C#N)C2(CCC3(CC2)OCCO3)C2CC3(CC=C12)OCCO3 (stereo not given),5.6% (inactive),
CCNc1nc(-c2cc(C)n(Cc3ccco3)c2C)cs1,59.6% (inactive),0.3
N[C@@H](Cc1cc(I)c(Oc2ccc(O)c(I)c2)c(I)c1)C(=O)O,30.3% (inactive),
Oc1c(C=Nc2cccnc2)sc2ccccc12,1.4% (inactive),
CN(NC(=O)Nc1ccc(Cl)cc1)c1c(Cl)c(Cl)nn1C,-1.2% (inactive),
Nc1c(C(=O)N/N=C/c2cccnc2)oc2nc(-c3ccccc3)cc(-c3ccco3)c12,32.7% (inactive),
O=C1O/C(=C/C(=O)N2CCOCC2)c2ccccc21,1.9% (inactive),
O=C(O)c1c2c(nc3ccccc13)/C(=C/c1cccc([N+](=O)[O-])c1)CCC2,2.3% (inactive),
Cc1ccc(N(CC(=O)NCc2ccccc2Cl)S(=O)(=O)c2cccs2)cc1,0.6% (inactive),
Cc1c(Br)c(=O)oc2c(Br)c(O)c(O)cc12,30.9% (inactive),
O=C1/C(=C/c2cccs2)CCC/C1=C\c1cccs1,31.9% (inactive),
CCN1CCc2c(sc(NC(=O)C3COc4ccccc4O3)c2C(N)=O)C1 (stereo not given),-0.3% (inactive),
O=C1C(=Cc2cccn2-c2ccc(O)cc2)C(=O)c2ccccc21,63.1% (active),70.3
N#C/C(=N\Nc1ccc(S(=O)(=O)N2CCc3ccccc32)cc1)C(N)=S,51.3% (active),
CN(C)c1ccc(/C=C/c2nc3ccccc3s2)cc1,3.1% (inactive),
CSc1nnc(-c2ccccc2N=Cc2c(C)[nH]n(-c3ccccc3)c2=O)c(=O)[nH]1,6% (inactive),

SMILES,inhibition (at 20 µM),inhibition [1] [%]
CCC(CCC(=O)Nc1cccc(C(=O)O)c1)C(=O)O (stereo not given),-0.2% (inactive),
O=C(O)CCCCC1CCSS1 (stereo not given),63.2% (active),
Cc1cccc(C)c1NC(=O)C(Cl)=C(Cl)Cl,0.7% (inactive),
Cc1cc(C)c(NC(=O)CSc2nc3ncc(Cl)cc3[nH]2)c(C)c1,2.2% (inactive),
CCN1CCN(Cc2c(O)ccc3c2O/C(=C\C=C\c2ccccc2OC)C3=O)CC1,149% (inactive),
COc1ccc(NCC(=O)N/N=C(\C)c2cc3ccccc3o2)cc1,-3.3% (inactive),
N#Cc1c(-c2ccccc2)nc(SCC(=O)Nc2ccccc2F)[nH]c1=O,14.2% (inactive),
CCN(CC)C(=O)Cn1c(=O)n(C)c2ccccc21,-1.6% (inactive),
CCOC(=O)c1c(NC(=O)CSc2ncn[nH]2)sc(C(=O)NC)c1C,-0.5% (inactive),
CSC1=NSC2=NC(=O)/C(=C\c3cccs3)C(=N)N12,45.4% (inactive),
O=C1OC(/C=C/c2ccc(Cl)cc2)=NC/1=C/c1ccco1,56.5% (active),
Cc1ccc(/C=C2\Oc3c(ccc(O)c3CN3CCN(CCO)CC3)C2=O)cc1,35.2% (inactive),
Cc1cccc2c1N(C(=O)c1ccco1)C(C)(C)c1ssc(=S)c1-2,-4.4% (inactive),
COc1cc(OC)c(OC)cc1/C=C1\Oc2cc(OCC(=O)N3Cc4ccccc4C[C@H]3C(=O)O)ccc2C1=O,123% (active),106
Cc1ccccc1SCC(=O)Nc1cccc(C#N)c1,8.4% (inactive),
O=C(Nc1ccc2nc(-c3ccco3)c(-c3ccco3)nc2c1)N1CCCCCC1,55.6% (inactive),19.7
COc1cc(/C=C2/C(=O)NN(c3ccc(Cl)c(Cl)c3)C2=O)cc([N+](=O)[O-])c1O,50.8% (active),
COC(=O)Cn1c2ccc(OC)cc2c2nc3ccccc3nc21,9.1% (inactive),
CC1C(=O)N2CCCc3cc(NS(C)(=O)=O)cc1c32 (stereo not given),2.3% (inactive),
CN1CC=C2C(C#N)=C(N)C(C#N)(C#N)[C@H](c3cccc(Cl)c3)C2C1 (stereo not given in full),25.6% (inactive),
NC(=O)CC1Nc2cccc3cccc(c23)NC1=O (stereo not given),57.4% (active),
CCCCN(CCCC)C(=O)c1cc2ccccc2c(=O)o1,-1.7% (inactive),
O=c1c(Cl)c2oc3ccccc3nc-2c2ccccc12,50.8% (active),

# From PubChem BioAssay AID1986 (Sanford-Burnham Center for Chemical Genomics, 2009)
